# Where two headings read alike, the source gives them in different places.
# Legend:
# Set-up in all cases: species or system human, MV4-11 + K-562 + COLO205 + SK-N-BE2 + OVCAR-8
# ADRBK1 = settings: read-out: apparent Kd, compound concentrations: 100 nM and 1000 nM (sheet 'Samples'), n = 1
# MAPK14 = settings: read-out: apparent Kd; compound concentrations: 100 nM and 1000 nM (sheet 'Samples'), CATDS: 0.54620788714076096; n = 1
# MAPK9 = settings: read-out: apparent Kd; compound concentrations: 100 nM and 1000 nM (sheet 'Samples'), CATDS: 0.17242966969454199; n = 1
# MAPKAPK2 = settings: read-out: apparent Kd; compound concentrations: 100 nM and 1000 nM (sheet 'Samples'), CATDS: 0.40894707261739799; n = 1
# FLT4 = settings: read-out: apparent Kd; compound concentrations: 100 nM and 1000 nM (sheet 'Samples'), CATDS: 0.144028041300378; n = 1
# MAP4K5 = settings: read-out: apparent Kd; compound concentrations: 100 nM and 1000 nM (sheet 'Samples'), CATDS: 0.15363433252833; n = 1
# PLK1 = settings: read-out: apparent Kd; compound concentrations: 100 nM and 1000 nM (sheet 'Samples'), CATDS: 0.58980024549807997; n = 1
# SLK = settings: read-out: apparent Kd; compound concentrations: 100 nM and 1000 nM (sheet 'Samples'), CATDS: 0.13817903386438299; n = 1
# STK10 = settings: read-out: apparent Kd; compound concentrations: 100 nM and 1000 nM (sheet 'Samples'), CATDS: 0.15967879525120501; n = 1
# AKT1 = settings: read-out: apparent Kd; compound concentrations:100 nM and 1000 nM (sheet 'Samples'); n = 1
# AKT2 = settings: read-out: apparent Kd, n = 1
# AKT3 = settings: read-out: apparent Kd; compound concentrations:100 nM and 1000 nM (sheet 'Samples'); n = 1
# ATM = settings: read-out: apparent Kd; compound concentrations:100 nM and 1000 nM (sheet 'Samples'); n = 1
# CAMK4 = settings: read-out: apparent Kd; compound concentrations:100 nM and 1000 nM (sheet 'Samples'); n = 1
# JAK2 = settings: read-out: apparent Kd; compound concentrations:100 nM and 1000 nM (sheet 'Samples'); n = 1
# MAP2K1 = settings: read-out: apparent Kd; compound concentrations:100 nM and 1000 nM (sheet 'Samples'); n = 1
# NQO1 = settings: read-out: apparent Kd, n = 1
# PRKCD = settings: read-out: apparent Kd; compound concentrations:100 nM and 1000 nM (sheet 'Samples'); n = 1
# PRKCQ = settings: read-out: apparent Kd; compound concentrations: 100 nM and 1000 nM (sheet 'Samples'), CATDS: 0.49835750263786499; n = 1
# PRKCZ = settings: read-out: apparent Kd; compound concentrations:100 nM and 1000 nM (sheet 'Samples'); n = 1
# RIOK2 = settings: read-out: apparent Kd, n = 1
# TTN = settings: read-out: apparent Kd; compound concentrations:100 nM and 1000 nM (sheet 'Samples'); n = 1
# AGPS = settings: read-out: apparent Kd; compound concentrations:100 nM and 1000 nM (sheet 'Samples'); n = 1
# COX5A = settings: read-out: apparent Kd; compound concentrations:100 nM and 1000 nM (sheet 'Samples'); n = 1
# TGFBR1 = settings: read-out: apparent Kd; compound concentrations:100 nM and 1000 nM (sheet 'Samples'); n = 1
# DDX3X;DDX3Y = settings: read-out: apparent Kd; compound concentrations:100 nM and 1000 nM (sheet 'Samples'); n = 1
# CDK6 = settings: read-out: apparent Kd; compound concentrations: 100 nM and 1000 nM (sheet 'Samples'), CATDS: 0.111886140460168; n = 1
# EGFR = settings: read-out: apparent Kd; compound concentrations: 100 nM and 1000 nM (sheet 'Samples'), CATDS: 0.20286097232099201; n = 1
# MAP2K2 = settings: read-out: apparent Kd; compound concentrations: 100 nM and 1000 nM (sheet 'Samples'), CATDS: 0.118156666202673; n = 1
# PYGL = settings: read-out: apparent Kd; compound concentrations: 100 nM and 1000 nM (sheet 'Samples'), CATDS: 0.12425140919606401; n = 1
# RIPK2 = settings: read-out: apparent Kd; compound concentrations: 100 nM and 1000 nM (sheet 'Samples'), CATDS: 0.17953871866569099; n = 1
# [1] = compound concentrations:100 nM and 1000 nM (sheet 'Samples')
structure (smiles),measurement,setting,value
Cl.Cn1c(=O)c(Oc2ccc(F)cc2F)cc2cnc(NCC(C)(C)O)nc21 [RO3308967-001],potency estimated from few doses,ADRBK1; CATDS: 0.168792750193444,1.78 µM
same,potency estimated from few doses,MAPK14,0.044 µM
same,potency estimated from few doses,MAPK9,1.6 µM
same,potency estimated from few doses,MAPKAPK2,0.0767 µM
COc1cc2ncn(-c3cc(OCc4ccncc4Br)c(C(N)=O)s3)c2cc1OC [GW854278X],potency estimated from few doses,ADRBK1; CATDS: 0.136000830332002,2.2 µM
same,potency estimated from few doses,FLT4,1.88 µM
same,potency estimated from few doses,MAP4K5,1.59 µM
same,potency estimated from few doses,PLK1,0.135 µM
same,potency estimated from few doses,SLK,2.1 µM
same,potency estimated from few doses,STK10,1.45 µM
NCC1CCC(CNc2nc(NCc3ccccc3OC(F)(F)F)ncc2[N+](=O)[O-])CC1 (stereo not drawn) [BIRZ0518XX],potency estimated from few doses,AKT1,1.96 µM
same,potency estimated from few doses,AKT2; [1],1.97 µM
same,potency estimated from few doses,AKT3,1.21 µM
same,potency estimated from few doses,ATM,0.249 µM
same,potency estimated from few doses,CAMK4,1.11 µM
same,potency estimated from few doses,JAK2,0.517 µM
same,potency estimated from few doses,MAP2K1,2.28 µM
same,potency estimated from few doses,NQO1; [1],1.29 µM
same,potency estimated from few doses,PRKCD,0.648 µM
same,potency estimated from few doses,PRKCQ,0.0403 µM
same,potency estimated from few doses,PRKCZ,2.02 µM
same,potency estimated from few doses,RIOK2; [1],1.91 µM
same,potency estimated from few doses,TTN,1.03 µM
Fc1ccc(-c2cc(-c3c[nH]nc3-c3ccccn3)ccn2)cc1 [GW680975X],potency estimated from few doses,AGPS,1.79 µM
same,potency estimated from few doses,COX5A,0.132 µM
same,potency estimated from few doses,TGFBR1,0.96 µM
COc1cccc(C2=C(Nc3cccc(O)c3)C(=O)NC2=O)c1 [SB-390771],potency estimated from few doses,AKT1,2.06 µM
same,potency estimated from few doses,AKT3,1.93 µM
same,potency estimated from few doses,DDX3X;DDX3Y,2.11 µM
same,potency estimated from few doses,RIOK2; [1],2.46 µM
CCS(=O)(=O)c1ccc(OC)c(Nc2ncc(-c3ccccc3Cl)o2)c1 [GW622055X],potency estimated from few doses,ADRBK1; CATDS: 0.49324160998550998,1.78 µM
same,potency estimated from few doses,"RIOK2; compound concentrations: 100 nM and 1000 nM (sheet 'Samples'), CATDS: 0.50694616971053197",1.68 µM
Cn1cncc1-c1ccc2ncnc(Nc3ccc(OCc4ccccc4)cc3)c2c1 [GW320571X],potency estimated from few doses,"AKT2; compound concentrations: 100 nM and 1000 nM (sheet 'Samples'), CATDS: 0.134297871058083",1.18 µM
same,potency estimated from few doses,CDK6,1.88 µM
same,potency estimated from few doses,EGFR,0.545 µM
same,potency estimated from few doses,MAP2K2,1.61 µM
same,potency estimated from few doses,"NQO1; compound concentrations: 100 nM and 1000 nM (sheet 'Samples'), CATDS: 0.17840078958021699",0.676 µM
same,potency estimated from few doses,PYGL,1.42 µM
same,potency estimated from few doses,RIPK2,0.668 µM
